Screening data (PubChem BioAssay)
Only some compounds are listed: those with a hit (about 7.3% of all), similar ones and a draw of the others.
HCMV antiviral – human cytomegalovirus inhibition; HFF cells, HCMV-luciferase reporter, 72 h; stronger effect = lower value; activity change, negative = inhibition, % at 57.5 µM; 410,000 compounds, 4.5% hits; AID 1259415; in the data active = activity change below about -60%; inconclusive = no clear call, values can overlap the other calls; inactive = above about -39%
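HFF cells seeded 16 h at 37C, treated with compounds, infected with luciferase-reporter HCMV at MOI 1 PFU/cell; luciferase read at 72 h post infection, normalized to buffer-only and Salinomycin controls.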
FMDV inh – blocks foot and mouth disease virus | FMDV antiviral cell-based qHTS | 410,000 compounds, 1.2% hits | Potency, µM (top dose mostly 57.9 µM), for inactives: at the highest dose activity change, negative = inhibition, usual class: inhibitors | AID 1159524; calls by dose curve; tested in HEK293T cells; also: read-out not given here; potency is read from the fitted curve at half-maximal effect; nearly all actives have a fitted effect of over 45% in size
AmpC detergent – inhibitors of E. coli AmpC beta-lactamase with detergent. 370,000 compounds, 0.041% hits. Potency, µM (doses to about 114 µM), without a hit: top-dose activity change, negative = inhibition, usual class: inhibitors. AmpC hydrolysis of nitrocefin, absorbance 480 nm, 0.01% Triton;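 also: potency is read from the fitted curve at half-maximal effect; 0% = no-compound wells and -100% = no-enzyme wells; nearly all actives have a fitted effect of over 25% in size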
Target sequence (P00811 whole entry, looked up): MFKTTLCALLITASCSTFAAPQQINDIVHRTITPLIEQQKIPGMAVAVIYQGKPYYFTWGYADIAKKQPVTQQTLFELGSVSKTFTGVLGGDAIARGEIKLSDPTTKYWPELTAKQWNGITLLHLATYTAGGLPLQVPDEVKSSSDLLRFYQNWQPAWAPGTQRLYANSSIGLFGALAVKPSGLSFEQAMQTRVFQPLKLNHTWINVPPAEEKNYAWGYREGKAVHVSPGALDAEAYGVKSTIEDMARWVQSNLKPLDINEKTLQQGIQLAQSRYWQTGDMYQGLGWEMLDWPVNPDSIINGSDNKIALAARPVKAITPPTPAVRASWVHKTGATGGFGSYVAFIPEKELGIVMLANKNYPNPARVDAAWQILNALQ
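20 mM phosphate pH 7.0 + 0.01% (detergent screen) or 0.0001% Triton X-100; 5.3 nM AmpC reagent; cpd preinc 15 min RT; nitrocefin (800 uM stock) to start; A480 q20 s × 4 min; Activity was normalised to no-enzyme and no-compound control wells.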
AmpC no deterg – inhibitors of E. coli AmpC beta-lactamase without detergent | P00811 | AmpC nitrocefin hydrolysis, absorbance 480 nm, 0.0001% Triton | Potency, µM (series often up to 57.1 µM), inactives show top-dose activity change, negative = inhibition, most hits filed as inhibitors | 330,000 compounds, 0.52% hits;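 also: potency is read from the fitted curve at half-maximal effect; plate controls were no compound for no effect and no enzyme for full effect; nearly all actives have a fitted effect of over 20% in size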
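AmpC (5.3 nM in the dispensed reagent) in 20 mM phosphate pH 7.0 with 0.01% (detergent screen) or 0.0001% Triton X-100 was preincubated with compounds for 15 min at room temperature. Nitrocefin was then added from an 800 uM solution, and hydrolysis was followed at 480 nm.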
HCV inhibitor – blocks hepatitis C virus; Huh7.5.1 HCVcc-Cre infection, luciferase reporter, 44 h; Potency, µM (doses to about 41.8 µM), for inactives: at the top dose activity change, negative = inhibition, actives largely listed as inhibitors; 340,000 compounds, 3.4% hits; also: potency is read from the fitted curve at half-maximal effect
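Cells seeded at 1,000/well and cultured 4 h, then compounds added followed by HCVcc-Cre virus (~0.5 moi). After 44 h further culture, luciferase substrate was added, plates held 15 min at room temperature, and luminescence read for 15 sec.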
* hit, by the source's call; ? = inconclusive; . = no result shown. Unless noted, calls follow the shape of the dose curve; as a rule, active = well fitted curve in the direction sought with a large enough effect; inconclusive = small, poorly fitted or top-dose-only effect, or another doubt; inactive = no such curve, though single readings can be large; an effect the other way counts as inactive or inconclusive. Unless noted, % is scaled to controls: 0 for no effect and ±100 for the full control effect.

SMILES	HCMV antiviral	FMDV inh	AmpC detergent	AmpC no deterg	HCV inhibitor
CCOc1ccc(/C=N/NC(=O)Cc2ccccc2)cc1CN1CC2CC(C1)c1cccc(=O)n1C2 (stereo not given)	-33	-3%	4%	145%	7.9µM*
O=C1OC(N2C(=O)CC[C@H]2C(=O)Nc2ccc3c(c2)OCO3)c2ccccc21 (stereo not given in full)	-15	2%	?	-20%	0.89µM*
COCC(O)Cn1ccnc1N=Nc1ccccc1 (stereo not given)	39	10%	.	.	.
CCCCn1c2nc3ccccc3nc2c2c(=O)n(CC(C)C)cnc21	-62*	-5%	.	.	-12%
O=Cc1cscc1[B-](F)(F)F	18	.	.	.	.
COc1cc(OC)c2c(-c3cccc(-c4cccc(C)c4)c3)cc(=O)oc2c1	-35	?	.	-23%	4.5µM*
CCc1ccc(NC(=O)C(CC)n2c(=O)c(-c3ccccc3NC(C)=O)nc3ccccc32)cc1 (stereo not given)	-91*	?	23%	.	.
CC1CCCCN1C(=O)COC(=O)C1CCN(S(=O)(=O)c2ccc3c(c2)OCCO3)CC1 (stereo not given)	-25	-17%	?	59%	16%
CN(Cc1cnc2nc(N)nc(N)c2n1)c1ccc(C(=O)N[C@@H](CCC(=O)O)C(=O)O)cc1	-99*	?	.	.	?
CCc1ccc(NC(=O)c2cnn(-c3ccccc3)c2C2CCNCC2)cc1	?	-20%	1%	37%	28%
COc1ccc(CCNC(=O)CCS(=O)(=O)c2ccc3c(c2)NC(=O)C(C)S3)cc1OC (stereo not given)	-31	-15%	-11%	-4%	1%
COc1ccc(S(=O)(=O)c2cnc3ccc(OC)cc3c2N2CCC3(CC2)OCCO3)cc1	-74*	?	?	78%	?
CNCC[C@H](Oc1ccccc1OC)c1ccccc1	.	-20%	.	.	.
COC(=O)/C=C\C(C#N)(C#N)N=Cc1ccc(OC)cc1	-17	?	.	.	?
COc1ccc(N(C)S(=O)(=O)c2ccc(Cl)c(C(=O)NCCc3ccc(Cl)cc3)c2)cc1	-27	-14%	?	-11%	10µM*
COc1ccc2c(c1)c(=O)c(C(=O)c1ccccc1)cn2CC(=O)Nc1ccc2c(c1)OCO2	-103*	-11%	-7%	.	.
CC(CN1CCN(C)CC1)OC(=O)c1ccccc1 (stereo not given)	4	10%	1%	44%	9%
COc1cc(C=C(c2nc3ccccc3s2)c2nc3ccccc3s2)ccc1O	?	2%	-11%	-35%	?
Cc1ccccc1C1(CC(=O)N2CCCC2c2nccs2)CC(=O)N(C2CCCC2)C1=O (stereo not given)	.	49%	.	.	.
O=C(CN1C(=O)NC2(CCCCC2)C1=O)Nc1ccc2c(c1)OCCCO2	5	76%	-2%	-43%	5%
COc1ccc(S(=O)(=O)NCCc2cn3cccc(C)c3n2)cc1OC	10	-23%	?	10µM*	?
CCN(Cc1ccc(OC)c(COC)c1)CC1CCCN(CCc2cccc(F)c2)C1 (stereo not given)	-31	-9%	-12%	91%	13µM*
Cc1ccc(CN2CCSc3ccc(C(=O)Nc4ccc(Cl)cc4)cc32)cc1	24	34%	11%	.	.
COc1ccc(CC(=O)Nc2nc(-c3ccc(OC)c(OC)c3)cs2)cc1OC	-34	?	-4%	146%	5.6µM*
CC(=O)N=c1c(C#N)cc2c(=O)n3cccc(C)c3nc2n1Cc1ccco1	?	-4%	2%	-29%	11µM*
SMILES	HCMV antiviral	FMDV inh	AmpC detergent	AmpC no deterg	HCV inhibitor
COc1cc(C(C)=O)ccc1OCC(O)CNCC1(N2CCCCC2)CCCCC1 (stereo not given)	85	-8%	?	-15%	?
COc1ccc(-c2cc(NC=O)c3ncc(-c4ccc(OC)c(OC)c4)n3c2)cc1OC	-1	?	.	.	.
CCCn1c(N)c(C(=O)CSc2nnc(C3CC3)n2C2CC2)c(=O)[nH]c1=O	55	2%	.	-25%	2%
Cc1ccc(NC(=O)/C=C\C(=O)N(c2ccc(C(C)C)cc2)C(C(=O)NCc2ccco2)c2ccc(Cl)cc2)cc1 (stereo not given)	-76*	-20%	-2%	.	.
O=C(CSc1nnc(-c2cccc(Cl)c2)o1)N1CCc2ccccc21	9	10%	6%	.	.
N#Cc1cc2sc3nnc(-c4ccncc4)n3c2cc1C#N	-62*	0%	?	-27%	?
Cc1cc(O)c(C(C)C)cc1NC1=NS(=O)(=O)c2ccccc21	-72*	4%	-13%	-6%	-3%
Cc1ccc(CN2CCC(CO)(CC3CCCCO3)CC2)o1 (stereo not given)	16	7%	-2%	-9%	-1%
Cc1ccc(NC(=O)c2sc3nc(CCl)[nH]c(=O)c3c2C)c(C)c1	15	?	5%	-7%	11µM*
COc1cccc(OC)c1C(=O)OCC(=O)NC1CCCCCC1	?	8%	1%	36%	-13%
Fc1ccc(-c2nnc(NC3=NCCCCC3)o2)cc1	-83*	10µM*	?	-5%	-15%
O=C(COc1ccccc1)Nc1nc(-c2ccc(S(=O)(=O)N3CCOCC3)cc2)cs1	-38	14µM*	-7%	-19%	?
O=C(c1cnccn1)N(CCO)C(c1ccc(-c2ccccc2)cc1)c1nc2ccccc2[nH]1 (stereo not given)	57	.	.	.	.
COc1ccc(/C=N/Nc2nc(-c3cccc(S(=O)(=O)N4CCCC4)c3)cs2)cc1OC	?	?	1%	1%	10µM*
COc1ccc(Cc2c(C3CCCCC3)nc3ccc(C)cn23)c(C)c1	11	.	.	.	.
CSCC[C@H](NC(=O)c1cc([N+](=O)[O-])ccc1Cl)c1nc2ccccc2[nH]1	-17	?	?	-18%	?
N/C(COc1cccc(Cl)c1)=N\O	-8	-5%	-10%	-16%	6%
COc1ccc(N(CC(=O)NC(C)c2ccccc2)S(=O)(=O)c2c(C)nn(C)c2C)cc1 (stereo not given)	1	-8%	2%	.	.
CC(NC(=O)c1ccccc1F)c1nnc(SCC(=O)NC2=NCCS2)n1C (stereo not given)	-27	-7%	-7%	-20%	3%
c1ccc(CCc2ccccc2-c2nc(-c3cccnc3)no2)cc1	-22	?	-1%	21%	7.1µM*
CC(C)(C)c1ccc(OCCC(=O)Nc2cccc(S(=O)(=O)N3CCOCC3)c2)cc1	.	25µM*	-4%	-3%	.
CC(=O)c1cccc(Nc2nc(-c3sc(N)nc3C)cs2)c1	20	?	-6%	-31%	?
COc1ccc(CNc2ncnc3cc(OC)c(OC)cc23)cc1	1	-25%	-3%	-9%	?
O=C(Nc1ccccc1OCc1ccccc1)c1ccccc1Br	1	-9%	3%	-29%	11µM*
